Only a selection was taken, and hits are over-represented in it overall.
Methyltransferases = Primary Screen for Target Class Profiling of Small Molecule Inhibitors of Methyltransferases. purified enzyme, MTase-Glo SAH luminescence; hits give low values. calls only at 40 µM. 25,000 compounds, 3.9% hits. AID 1745853, 2022; call rule not given here
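Each enzyme was reacted with SAM and its substrate, with compounds tested once at 40 uM; SAH formed was read by MTase-Glo luminescence.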
* = called active by the depositor; i = inactive; + = active, no number; ! = not confirmed by another sample. % is scaled to controls: 0 for no effect and ±100 for the full control effect.

SMILES	Methyltransferases
CCOC(=O)c1cnc2ccc(Br)cc2c1Nc1cccc(C(C)=O)c1	i
CN(C)C[C@@H]1CN(S(C)(=O)=O)C[C@H]1NC(=O)c1ccc2[nH]ccc2c1	i
CC1CN(c2cc3c(cc2F)c(=O)c(C(=O)O)cn3-c2ccc(F)cc2F)CCN1 (centres undefined)	i
O=C(O)CCc1cccc(O[C@@H]2O[C@H](CO)[C@@H](O)[C@H](O)[C@H]2O)c1O	+
CCc1ccc(NC(=O)Cn2nc3n(CCCOC(C)C)c(=O)c4ccccc4n3c2=O)cc1	i
CCN1C(=O)c2c(C(=O)NCCc3ccco3)ncn2CC1(C)C(=O)NC1CCCC1 (centres undefined)	i
CN1CCN2c3ccccc3Cc3ccccc3C2C1 (centres undefined)	i
Cc1ccc(C)c(S(=O)(=O)c2nnn3c2nc(NCCc2c[nH]c4ccccc24)c2ccccc23)c1	i
CC(CN1C(=O)c2cc3ccccc3n2CC1(C)C(=O)NCc1ccccc1)c1ccccc1 (centres undefined)	i
CCOC(=O)Cn1cccc1-c1nc(-c2ccc(OC)cc2)c(-c2ccc(OC)cc2)s1	+
O=C(c1ccc2c(=O)nc3c(-c4ccccc4)n[nH]n3c2c1)N1CCN(c2ccccc2F)CC1	i
Cc1ccc2c(cnn2C(=O)CCC(=O)N2CCN(c3ccccc3)CC2)c1	i
N#Cc1ccc(-c2csc(NN=C3CCCC3)n2)cc1	+!
CC1(C(=O)NC2CCCCCC2)Cn2c(cc3occc32)C(=O)N1CCCc1ccccc1 (centres undefined)	i
CN(C)CCCCCCNC(=O)c1cccc(-c2cc(O)c3ncccc3c2)c1	+
CC1C(OC(=O)c2ccccc2)C(O)C2C(C(=O)O)=COC(OC3OC(CO)C(O)C(O)C3O)C12 (centres undefined)	i
Nc1nc(NCC2CCC(CNS(=O)(=O)c3cccc4ccccc34)CC2)nc2ccccc12 (centres undefined)	+
O=C(Nc1ccccc1)N1CCC(Cc2cnc3ccccc3c2)CC1	i
COc1ccc(C(=O)Nc2ccc3c(c2)C(=O)N(C)C2=NCCN23)cc1OC	i
CCC(=O)N1CCOc2c(cc(-c3ccc(OC)c(OC)c3)cc2OC[C@H]2CCCN(C)C2)C1	+!
CCOC(=O)C1=C(CN2CCn3cccc3C2C)NC(=O)NC1c1ccc(C)cc1 (centres undefined)	i
CCN1CCN(S(=O)(=O)c2cc(-c3nnc(-c4ccccc4)o3)ccc2OC)CC1	i
Cc1ccc(NC2=CC(=O)c3sc(C)nc3C2=O)cc1	+
COc1ccc2cc3n(c2c1)CC(C)(C(=O)NC1CCCCC1)N(Cc1cccs1)C3=O (centres undefined)	i
CC1(C(=O)NCc2ccccc2)Cn2nc(-c3ccccc3)cc2C(=O)N1CCc1ccccc1 (centres undefined)	i
SMILES	Methyltransferases
CCCn1c(=O)c2ccc(C(=O)NC3CCCC3)cc2n2c(=O)n(CC(=O)Nc3ccc(C)c(C)c3)nc12	i
Cc1cccc(NC(=O)Cn2nc3n(CCC(C)C)c(=O)c4ccc(C(=O)NC(C)C)cc4n3c2=O)c1	i
CC(C)CCn1c(=O)c2ccccc2n2c(SCc3ccc(F)cc3)nnc12	i
CCCn1c(=O)c2ccccc2n2c(=O)n(CC(=O)c3cccc(OC)c3)nc12	i
Cc1ccc(C)c(N2C(=O)c3cc(-c4ccco4)nn3CC2(C)C(=O)NC2CCCCC2)c1 (centres undefined)	i
CCCN(CCC)CCCN1C(=O)c2cc3oc(C)cc3n2CC1(C)C(=O)NC1CCCCCC1 (centres undefined)	i
Cc1cc(C)cc(NC(=O)CCc2nnc3n(Cc4ccccc4)c(=O)c4ccccc4n23)c1	i
COc1ccc(-c2cc(C(O)C3CCCCN3)c3ccccc3n2)cc1 (centres undefined)	i
O=C(Cn1nc2nc(Nc3ccc(F)cc3)ccn2c1=O)NCc1ccc2c(c1)OCO2	i
CC(=O)N(C)C1(c2ccccc2)CCN(CCC[C@]2(c3ccc(Cl)c(Cl)c3)CCCN(C(=O)c3ccccc3)C2)CC1	+

Source: PubChem BioAssay (National Center for Advancing Translational Sciences (NCATS))
